Experimental data as given in PubChem BioAssay (NCATS).
Records with an inconclusive call do not appear. A call without a number means that no potency is given here. A number with no mark means an inactive call. Active and inactive are the calls of the source. Calls come from the whole dose curve; as a rule, active = well fitted curve in the direction sought with a large enough effect; inconclusive = small, poorly fitted or top-dose-only effect, or another doubt; inactive = no such curve, though single readings can be large; an effect the other way counts as inactive or inconclusive.

Key:
HeLa = assay: Primary qHTS to identify gynecologic anti-cancer compounds using libraries of approved drugs and bioactive compounds (AID 1345084); settings: Gynecologic cancer cell panel viability, ATPlite luminescence, 48 h; series mostly up to 57.5 µM; note: nearly all actives have a fitted effect of over 55% in size
Outline: (§1)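 Cells, 1,000 per well, were allowed to settle for 16 h at 37 C before compound addition. Five concentrations were tested for 48 h, and viability was read by ATPlite luminescence after 15 min at room temperature.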

JEG-3 = assay: as above; settings: Gynecologic cancer cell panel viability, ATPlite luminescence, 48 h; series mostly up to 57.5 µM
Outline: as §1

Hek293T = assay: as above; settings: Gynecologic cancer cell panel viability, ATPlite luminescence, 48 h, control line for the selectivity index; series mostly up to 57.5 µM
Outline: as §1

PA-1 = assay: as above; settings: Gynecologic cancer cell panel viability, ATPlite luminescence, 48 h; series mostly up to 57.5 µM
Outline: as §1

SKOV3 = assay: as above; settings: Gynecologic cancer cell panel viability, ATPlite luminescence, 48 h; series mostly up to 57.5 µM
Outline: as §1

Tov-21-G = assay: as above; settings: Gynecologic cancer cell panel viability, ATPlite luminescence, 48 h; series mostly up to 57.5 µM
Outline: as §1

Tov112D = assay: as above; settings: Gynecologic cancer cell panel viability, ATPlite luminescence, 48 h; series mostly up to 57.5 µM
Outline: as §1

[1] = Drug repurposing screens with cells derived from glioblastoma tumor samples (AID 1345199); settings: GBM patient neurospheres viability, ATP luminescence, 48 h; note: nearly all actives have a fitted effect of over 40% in size
Outline: (§2)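 Primary testing used CD133+ neurospheres from four GBM patients, seven concentrations, 48 h exposure and ATP-based viability; confirmation added three slower-growing patient lines.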

astro = assay: as above; settings: viability, ATP luminescence, 48 h; series mostly up to 45.9 µM
Outline: as §2

OV90 = assay: Primary qHTS to identify gynecologic anti-cancer compounds using libraries of approved drugs and bioactive compounds (AID 1345084); settings: Gynecologic cancer cell panel viability, ATPlite luminescence, 48 h; series mostly up to 57.5 µM; note: nearly all actives have a fitted effect of over 55% in size
Outline: as §1

[2] = at 20 µM (top of the series), tumour line C
[3] = at 21.2 µM (top of the series), tumour line B
[4] = at 21.2 µM (top of the series), tumour line D
[5] = at 21.3 µM (top of the series), tumour line A
[6] = at 46.1 µM (top of the series), tumour line C
Potency is the fitted concentration of half-maximal effect.

Question: With `CCCCc1oc2ccc(NS(C)(=O)=O)cc2c1C(=O)c1ccc(OCCCN(CCCC)CCCC)cc1` as the molecule, how does the Potency (HeLa) read?
Answer: Its Potency is “inactive”.

Question: And the Potency (JEG-3)?
Answer: Its Potency is “inactive”.

Question: With `COc1cc(NS(=O)(=O)c2ccc(N)cc2)nc(OC)n1` as the molecule, how does the Potency (Hek293T) read?
Answer: The Potency was “inactive”.

Question: What about the Potency (JEG-3) of the same molecule?
Answer: The Potency was “inactive”.

Question: What about the Potency (PA-1) of the same molecule?
Answer: The Potency was “inactive”.

Question: What about the Potency (SKOV3) of the same molecule?
Answer: Its Potency is “inactive”.

Question: And the Potency (Tov-21-G)?
Answer: Its Potency is “inactive”.

Question: What about the Potency (Tov112D) of the same molecule?
Answer: Its Potency is “inactive”.

Question: And the activity, negative = cell killing [1, 2]?
Answer: The activity, negative = cell killing was -7.42%.

Question: What about the activity, negative = cell killing [1, 3] of the same molecule?
Answer: The activity, negative = cell killing was -12.9%.

Question: And the activity, negative = cell killing [1, 4]?
Answer: Its activity, negative = cell killing is -12.1%.

Question: And the activity, negative = cell killing [1, 5]?
Answer: Its activity, negative = cell killing is -9.97%.

Question: And the Potency (astro)?
Answer: The Potency was “inactive”.

Question: Which Potency (JEG-3) does the source give for `CC(=O)Oc1ccccc1C(=O)Nc1ncc([N+](=O)[O-])s1` here?
Answer: Its Potency is “inactive”.

Question: What about the Potency (OV90) of the same molecule?
Answer: The Potency was “inactive”.

Question: What about the Potency (Tov-21-G) of the same molecule?
Answer: The Potency was “inactive”.

Question: What about the Potency (Tov112D) of the same molecule?
Answer: Its Potency is “inactive”.

Question: Which Potency (OV90) does the source give for `COC(=O)Nc1nc2ccc(C(=O)c3ccccc3)cc2[nH]1` here?
Answer: The Potency was 8.91 µM (active).

Question: What about the Potency (PA-1) of the same molecule?
Answer: The Potency was 1.41 µM (active).

Question: And the Potency (Tov112D)?
Answer: The Potency was 1.58 µM (active).

Question: What about the activity, negative = cell killing [1, 2] of the same molecule?
Answer: The activity, negative = cell killing was -22.4%.

Question: And the Potency ([1]; tumour line A)?
Answer: The Potency was 0.158 µM (active).

Question: With `C[C@@H]1C[C@H]2[C@@H]3CCC4=CC(=O)C=C[C@]4(C)[C@@]3(Cl)[C@@H](O)C[C@]2(C)[C@@]1(OC(=O)c1ccco1)C(=O)CCl` as the molecule, how does the Potency (OV90) read?
Answer: The Potency was “inactive”.

Question: What about the Potency (PA-1) of the same molecule?
Answer: Its Potency is “inactive”.

Question: And the Potency (SKOV3)?
Answer: Its Potency is “inactive”.

Question: And the Potency (Tov-21-G)?
Answer: The Potency was “inactive”.

Question: What about the Potency (Tov112D) of the same molecule?
Answer: The Potency was “inactive”.

Question: What about the activity, negative = cell killing [1, 2] of the same molecule?
Answer: Its activity, negative = cell killing is 13.7%.

Question: What about the activity, negative = cell killing [1, 3] of the same molecule?
Answer: Its activity, negative = cell killing is -9.13%.

Question: What about the activity, negative = cell killing [1, 4] of the same molecule?
Answer: The activity, negative = cell killing was -9.21%.

Question: What about the activity, negative = cell killing [1, 5] of the same molecule?
Answer: Its activity, negative = cell killing is -28.2%.

Question: And the Potency (astro)?
Answer: The Potency was “inactive”.

Question: What does the source list for `CCCCCCNC(=O)n1cc(F)c(=O)[nH]c1=O`?
Answer: Potency (Hek293T): inactive; Potency (OV90): inactive; Potency (Tov112D): inactive; activity, negative = cell killing [1, 6]: -20.6%

Question: With `Cc1oc(=O)oc1CN1CCN(c2cc3c(cc2F)c(=O)c(C(=O)O)c2n3C(C)S2)CC1` (stereo unspecified) as the molecule, how does the Potency (Hek293T) read?
Answer: The Potency was “inactive”.

Question: And the Potency (JEG-3)?
Answer: The Potency was “inactive”.

Question: What about the Potency (OV90) of the same molecule?
Answer: The Potency was “inactive”.

Question: And the Potency (PA-1)?
Answer: Its Potency is “inactive”.

Question: And the Potency (Tov-21-G)?
Answer: Its Potency is “inactive”.

Question: And the Potency (Tov112D)?
Answer: Its Potency is “inactive”.

Question: And the activity, negative = cell killing ([1]; at 45.9 µM (top of the series), tumour line B)?
Answer: The activity, negative = cell killing was -20.2%.

Question: What about the activity, negative = cell killing ([1]; at 45.9 µM (top of the series), tumour line D) of the same molecule?
Answer: The activity, negative = cell killing was 7.6%.

Question: What about the activity, negative = cell killing ([1]; at 46 µM (top of the series), tumour line A) of the same molecule?
Answer: Its activity, negative = cell killing is -22.8%.

Question: What about the activity, negative = cell killing [1, 6] of the same molecule?
Answer: Its activity, negative = cell killing is -0.513%.

Question: Which Potency (Hek293T) does the source give for `Cc1cccc(N(C)C(=S)Oc2ccc3ccccc3c2)c1` here?
Answer: Its Potency is “inactive”.

Question: What about the Potency (OV90) of the same molecule?
Answer: Its Potency is “inactive”.

Question: And the Potency (PA-1)?
Answer: The Potency was “inactive”.

Question: What about the Potency (SKOV3) of the same molecule?
Answer: Its Potency is “inactive”.

Question: What about the Potency (Tov-21-G) of the same molecule?
Answer: Its Potency is “inactive”.

Question: What about the Potency (Tov112D) of the same molecule?
Answer: Its Potency is “inactive”.

Question: What about the activity, negative = cell killing [1, 2] of the same molecule?
Answer: The activity, negative = cell killing was -6.63%.

Question: What about the activity, negative = cell killing [1, 3] of the same molecule?
Answer: Its activity, negative = cell killing is -15.9%.

Question: And the activity, negative = cell killing [1, 4]?
Answer: Its activity, negative = cell killing is -7.02%.

Question: And the Potency (astro)?
Answer: The Potency was “inactive”.
